# Measured values as given in PMC11006913.
# Positions count from the first letter of the chain named.
# What was measured:
# Experiment in all cases: PBM; 200 nM protein, PBS
# Conditions in all cases: dsDNA, one strand shown
# HOXB4 [1] = molecular target: HOXB4 (Homo sapiens, UniProt P17483 148-234)
# VENTX [2] = molecular target: T1, VENTX (Homo sapiens, UniProt O95231 78-163, R121Q)
# T1 sequence: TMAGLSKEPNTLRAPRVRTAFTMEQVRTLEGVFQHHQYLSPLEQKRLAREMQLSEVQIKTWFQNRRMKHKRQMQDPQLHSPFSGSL
# HOXB9 [3] = molecular target: HOXB9 (Homo sapiens, UniProt P17482 171-250, T197M)
# Chain of HOXB9 (Homo sapiens, UniProt P17482 171-250, T197M) (P17482 171-250 T197M): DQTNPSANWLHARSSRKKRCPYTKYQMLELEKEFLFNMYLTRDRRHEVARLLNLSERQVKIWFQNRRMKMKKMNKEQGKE
# HOXA4 [4] = molecular target: HOXA4 (Homo sapiens, UniProt Q00056 201-287, W262R)
# Chain of HOXA4 (Homo sapiens, UniProt Q00056 201-287, W262R) (Q00056 201-287 W262R): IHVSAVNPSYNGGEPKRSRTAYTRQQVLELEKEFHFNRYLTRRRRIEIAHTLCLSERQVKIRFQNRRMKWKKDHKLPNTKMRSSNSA
# HOXC9 [5] = molecular target: HOXC9 (Homo sapiens, UniProt P31274 178-260, K195R)
# Chain of HOXC9 (Homo sapiens, UniProt P31274 178-260, K195R) (P31274 178-260 K195R): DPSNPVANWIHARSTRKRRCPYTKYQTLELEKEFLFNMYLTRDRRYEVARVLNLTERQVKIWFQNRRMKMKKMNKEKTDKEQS
# VENTX [6] = molecular target: T2, VENTX (Homo sapiens, UniProt O95231 78-163)
# T2 sequence: T1 sequence with Q44R
# HOXA7 [7] = molecular target: HOXA7 (Homo sapiens, UniProt P31268 116-202)
# Chain of HOXA7 (Homo sapiens, UniProt P31268 116-202) (P31268 116-202): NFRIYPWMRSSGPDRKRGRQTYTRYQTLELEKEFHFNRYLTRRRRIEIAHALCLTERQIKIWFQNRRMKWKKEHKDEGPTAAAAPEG
# HOXC10 [8] = molecular target: HOXC10 (Homo sapiens, UniProt Q9NYD6 254-340)
# Chain of HOXC10 (Homo sapiens, UniProt Q9NYD6 254-340) (Q9NYD6 254-340): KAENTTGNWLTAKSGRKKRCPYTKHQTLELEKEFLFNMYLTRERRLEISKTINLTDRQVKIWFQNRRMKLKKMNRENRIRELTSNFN
# PAX4 = molecular target: T3, PAX4 (Homo sapiens, UniProt O43316 9-242, R200K)
# T3 sequence: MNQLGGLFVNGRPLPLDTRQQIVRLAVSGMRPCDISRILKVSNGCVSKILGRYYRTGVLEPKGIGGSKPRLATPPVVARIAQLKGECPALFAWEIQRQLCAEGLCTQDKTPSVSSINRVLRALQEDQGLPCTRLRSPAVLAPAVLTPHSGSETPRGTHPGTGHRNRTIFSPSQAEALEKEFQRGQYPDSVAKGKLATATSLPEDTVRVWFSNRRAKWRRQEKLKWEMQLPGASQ
# VENTX [9] = molecular target: T4, VENTX (Homo sapiens, UniProt O95231 78-163, Y115F)
# T4 sequence: T1 sequence with Y38F, Q44R
# HOXB6 [10] = molecular target: HOXB6 (Homo sapiens, UniProt P17509 132-218, K202E)
# Chain of HOXB6 (Homo sapiens, UniProt P17509 132-218, K202E) (P17509 132-218 K202E): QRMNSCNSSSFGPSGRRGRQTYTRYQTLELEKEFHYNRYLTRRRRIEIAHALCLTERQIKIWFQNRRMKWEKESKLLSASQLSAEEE
# HOXA2 [11] = molecular target: HOXA2 (Homo sapiens, UniProt O43364 129-215, R185T)
# Chain of HOXA2 (Homo sapiens, UniProt O43364 129-215, R185T) (O43364 129-215 R185T): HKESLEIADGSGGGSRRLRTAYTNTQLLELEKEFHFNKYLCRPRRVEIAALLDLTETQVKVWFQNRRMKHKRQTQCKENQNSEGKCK
# HOXA4 [12] = molecular target: HOXA4 (Homo sapiens, UniProt Q00056 201-287, R217L)
# Chain of HOXA4 (Homo sapiens, UniProt Q00056 201-287, R217L) (Q00056 201-287 R217L): as the sequence (Q00056 201-287 W262R) above, with R17L, R62W counted along it
# HOXB9 [13] = molecular target: HOXB9 (Homo sapiens, UniProt P17482 171-250)
# Chain of HOXB9 (Homo sapiens, UniProt P17482 171-250) (P17482 171-250): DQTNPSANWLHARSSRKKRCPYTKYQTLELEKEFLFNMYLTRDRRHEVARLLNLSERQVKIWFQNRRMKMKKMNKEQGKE
# HOXB4 [14] = molecular target: HOXB4 (Homo sapiens, UniProt P17483 148-234, V174I)
# Chain of HOXB4 (Homo sapiens, UniProt P17483 148-234, V174I) (P17483 148-234 V174I): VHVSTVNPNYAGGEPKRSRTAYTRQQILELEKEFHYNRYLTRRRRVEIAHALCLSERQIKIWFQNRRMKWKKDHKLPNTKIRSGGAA
# HOXC9 [15] = molecular target: HOXC9 (Homo sapiens, UniProt P31274 178-260)
# Chain of HOXC9 (Homo sapiens, UniProt P31274 178-260) (P31274 178-260): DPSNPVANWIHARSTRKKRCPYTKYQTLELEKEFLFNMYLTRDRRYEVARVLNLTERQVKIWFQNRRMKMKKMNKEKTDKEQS
# HOXC9 [16] = molecular target: HOXC9 (Homo sapiens, UniProt P31274 178-260, R193K)
# Chain of HOXC9 (Homo sapiens, UniProt P31274 178-260, R193K) (P31274 178-260 R193K): as the sequence (P31274 178-260) above, with R16K counted along it
# HOXA2 [17] = molecular target: HOXA2 (Homo sapiens, UniProt O43364 129-215, R185K)
# Chain of HOXA2 (Homo sapiens, UniProt O43364 129-215, R185K) (O43364 129-215 R185K): as the sequence (O43364 129-215 R185T) above, with T57K counted along it
# HOXA4 [18] = molecular target: HOXA4 (Homo sapiens, UniProt Q00056 201-287)
# Chain of HOXA4 (Homo sapiens, UniProt Q00056 201-287) (Q00056 201-287): as the sequence (Q00056 201-287 W262R) above, with R62W counted along it
# HOXC10 [19] = molecular target: HOXC10 (Homo sapiens, UniProt Q9NYD6 254-340, K271E)
# Chain of HOXC10 (Homo sapiens, UniProt Q9NYD6 254-340, K271E) (Q9NYD6 254-340 K271E): as the sequence (Q9NYD6 254-340) above, with K18E counted along it
# VAX1 [20] = molecular target: VAX1 (Homo sapiens, UniProt Q5SQQ9 86-172)
# Chain of VAX1 (Homo sapiens, UniProt Q5SQQ9 86-172) (Q5SQQ9 86-172): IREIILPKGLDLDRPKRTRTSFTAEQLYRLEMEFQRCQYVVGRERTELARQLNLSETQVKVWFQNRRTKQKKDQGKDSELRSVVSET
# HOXD13 = HOXD13 (Homo sapiens, UniProt P35453 263-343, T313A)
# Chain of HOXD13 (P35453 263-343 T313A): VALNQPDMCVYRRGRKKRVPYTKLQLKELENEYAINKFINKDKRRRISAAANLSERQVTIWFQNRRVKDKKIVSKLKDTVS
# HOXB9 [21] = molecular target: HOXB9 (Homo sapiens, UniProt P17482 171-250, R186Q)
# Chain of HOXB9 (Homo sapiens, UniProt P17482 171-250, R186Q) (P17482 171-250 R186Q): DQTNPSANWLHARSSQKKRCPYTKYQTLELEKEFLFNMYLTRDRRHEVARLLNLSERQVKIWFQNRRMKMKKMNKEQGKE
# HOXC9 [22] = molecular target: HOXC9 (Homo sapiens, UniProt P31274 178-260, R222W)
# Chain of HOXC9 (Homo sapiens, UniProt P31274 178-260, R222W) (P31274 178-260 R222W): as the sequence (P31274 178-260) above, with R45W counted along it
# VAX1 [23] = molecular target: VAX1 (Homo sapiens, UniProt Q5SQQ9 86-172, T142I)
# Chain of VAX1 (Homo sapiens, UniProt Q5SQQ9 86-172, T142I) (Q5SQQ9 86-172 T142I): as the sequence (Q5SQQ9 86-172) above, with T57I counted along it
# HOXA2 [24] = molecular target: HOXA2 (Homo sapiens, UniProt O43364 129-215, Y150S)
# Chain of HOXA2 (Homo sapiens, UniProt O43364 129-215, Y150S) (O43364 129-215 Y150S): as the sequence (O43364 129-215 R185T) above, with Y22S, T57R counted along it
# HOXA7 [25] = molecular target: HOXA7 (Homo sapiens, UniProt P31268 116-202, W177C)
# Chain of HOXA7 (Homo sapiens, UniProt P31268 116-202, W177C) (P31268 116-202 W177C): as the sequence (P31268 116-202) above, with W62C counted along it
# HOXA4 [26] = molecular target: HOXA4 (Homo sapiens, UniProt Q00056 201-287, W262F)
# Chain of HOXA4 (Homo sapiens, UniProt Q00056 201-287, W262F) (Q00056 201-287 W262F): as the sequence (Q00056 201-287 W262R) above, with R62F counted along it
# HOXA2 [27] = molecular target: HOXA2 (Homo sapiens, UniProt O43364 129-215)
# Chain of HOXA2 (Homo sapiens, UniProt O43364 129-215) (O43364 129-215): as the sequence (O43364 129-215 R185T) above, with T57R counted along it
# VAX1 [28] = molecular target: VAX1 (Homo sapiens, UniProt Q5SQQ9 86-172, K157R)
# Chain of VAX1 (Homo sapiens, UniProt Q5SQQ9 86-172, K157R) (Q5SQQ9 86-172 K157R): as the sequence (Q5SQQ9 86-172) above, with K72R counted along it
# HOXB6 [29] = molecular target: HOXB6 (Homo sapiens, UniProt P17509 132-218)
# Chain of HOXB6 (Homo sapiens, UniProt P17509 132-218) (P17509 132-218): as the sequence (P17509 132-218 K202E) above, with E71K counted along it
# HESX1 [30] = molecular target: HESX1 (Homo sapiens, UniProt Q9UBX0 95-180, R165K)
# Chain of HESX1 (Homo sapiens, UniProt Q9UBX0 95-180, R165K) (Q9UBX0 95-180 R165K): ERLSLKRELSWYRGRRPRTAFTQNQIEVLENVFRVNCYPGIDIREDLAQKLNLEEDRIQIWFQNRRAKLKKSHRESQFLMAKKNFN
# HESX1 [31] = molecular target: HESX1 (Homo sapiens, UniProt Q9UBX0 95-180)
# Chain of HESX1 (Homo sapiens, UniProt Q9UBX0 95-180) (Q9UBX0 95-180): as the sequence (Q9UBX0 95-180 R165K) above, with K71R counted along it
# HESX1 [32] = molecular target: HESX1 (Homo sapiens, UniProt Q9UBX0 95-180, P111T)
# Chain of HESX1 (Homo sapiens, UniProt Q9UBX0 95-180, P111T) (Q9UBX0 95-180 P111T): as the sequence (Q9UBX0 95-180 R165K) above, with P17T, K71R counted along it
# Chain of HOXB4 (Homo sapiens, UniProt P17483 148-234) (P17483 148-234): as the sequence (P17483 148-234 V174I) above, with I27V counted along it
sequence,measurement,setting,value
ATTAATGG,binding signal,HOXB4 [1],"13.4 upbm affinity estimate (log intensity, higher = more binding, comparable within an allelic series)"
same,binding signal,VENTX [2],"12.2 upbm affinity estimate (log intensity, higher = more binding, comparable within an allelic series)"
same,binding signal,HOXB9 [3],"10.3 upbm affinity estimate (log intensity, higher = more binding, comparable within an allelic series)"
same,binding signal,HOXA4 [4],"10.7 upbm affinity estimate (log intensity, higher = more binding, comparable within an allelic series)"
same,binding signal,HOXC9 [5],"12.9 upbm affinity estimate (log intensity, higher = more binding, comparable within an allelic series)"
same,binding signal,VENTX [6],"12.7 upbm affinity estimate (log intensity, higher = more binding, comparable within an allelic series)"
same,binding signal,HOXA7 [7],"12 upbm affinity estimate (log intensity, higher = more binding, comparable within an allelic series)"
same,binding signal,HOXC10 [8],"12.4 upbm affinity estimate (log intensity, higher = more binding, comparable within an allelic series)"
same,binding signal,PAX4,"11.7 upbm affinity estimate (log intensity, higher = more binding, comparable within an allelic series)"
same,binding signal,VENTX [9],"11.8 upbm affinity estimate (log intensity, higher = more binding, comparable within an allelic series)"
same,binding signal,HOXB6 [10],"10.2 upbm affinity estimate (log intensity, higher = more binding, comparable within an allelic series)"
same,binding signal,HOXA2 [11],"12.6 upbm affinity estimate (log intensity, higher = more binding, comparable within an allelic series)"
same,binding signal,HOXA4 [12],"12.2 upbm affinity estimate (log intensity, higher = more binding, comparable within an allelic series)"
same,binding signal,HOXB9 [13],"12.3 upbm affinity estimate (log intensity, higher = more binding, comparable within an allelic series)"
same,binding signal,HOXB4 [14],"14.1 upbm affinity estimate (log intensity, higher = more binding, comparable within an allelic series)"
same,binding signal,HOXC9 [15],"12.9 upbm affinity estimate (log intensity, higher = more binding, comparable within an allelic series)"
same,binding signal,HOXC9 [16],"12.9 upbm affinity estimate (log intensity, higher = more binding, comparable within an allelic series)"
same,binding signal,HOXA2 [17],"13.4 upbm affinity estimate (log intensity, higher = more binding, comparable within an allelic series)"
same,binding signal,HOXA4 [18],"13.9 upbm affinity estimate (log intensity, higher = more binding, comparable within an allelic series)"
same,binding signal,HOXC10 [19],"12.2 upbm affinity estimate (log intensity, higher = more binding, comparable within an allelic series)"
same,binding signal,VAX1 [20],"13 upbm affinity estimate (log intensity, higher = more binding, comparable within an allelic series)"
same,binding signal,HOXD13,"11.6 upbm affinity estimate (log intensity, higher = more binding, comparable within an allelic series)"
same,binding signal,HOXB9 [21],"12 upbm affinity estimate (log intensity, higher = more binding, comparable within an allelic series)"
same,binding signal,HOXC9 [22],"11.2 upbm affinity estimate (log intensity, higher = more binding, comparable within an allelic series)"
same,binding signal,VAX1 [23],"12.6 upbm affinity estimate (log intensity, higher = more binding, comparable within an allelic series)"
same,binding signal,HOXA2 [24],"11.1 upbm affinity estimate (log intensity, higher = more binding, comparable within an allelic series)"
same,binding signal,HOXA7 [25],"8.96 upbm affinity estimate (log intensity, higher = more binding, comparable within an allelic series)"
same,binding signal,HOXA4 [26],"11.6 upbm affinity estimate (log intensity, higher = more binding, comparable within an allelic series)"
same,binding signal,HOXA2 [27],"12.3 upbm affinity estimate (log intensity, higher = more binding, comparable within an allelic series)"
same,binding signal,VAX1 [28],"12.5 upbm affinity estimate (log intensity, higher = more binding, comparable within an allelic series)"
same,binding signal,HOXB6 [29],"12.4 upbm affinity estimate (log intensity, higher = more binding, comparable within an allelic series)"
TATTGCCA,binding signal,HESX1 [30],"7.79 upbm affinity estimate (log intensity, higher = more binding, comparable within an allelic series)"
same,binding signal,HESX1 [31],"7.9 upbm affinity estimate (log intensity, higher = more binding, comparable within an allelic series)"
same,binding signal,HESX1 [32],"7.47 upbm affinity estimate (log intensity, higher = more binding, comparable within an allelic series)"
CTCAATTC,binding signal,HESX1 [30],"7.54 upbm affinity estimate (log intensity, higher = more binding, comparable within an allelic series)"
same,binding signal,HESX1 [31],"7.59 upbm affinity estimate (log intensity, higher = more binding, comparable within an allelic series)"
same,binding signal,HESX1 [32],"7.26 upbm affinity estimate (log intensity, higher = more binding, comparable within an allelic series)"
TAACGATA,binding signal,HESX1 [30],"7.67 upbm affinity estimate (log intensity, higher = more binding, comparable within an allelic series)"
same,binding signal,HESX1 [31],"7.8 upbm affinity estimate (log intensity, higher = more binding, comparable within an allelic series)"
same,binding signal,HESX1 [32],"7.53 upbm affinity estimate (log intensity, higher = more binding, comparable within an allelic series)"
